# Source: PubChem BioAssay (NCI)
# “And” between values parts separate entries of the source, which are not always exact repeats. Equal entries are not always repeated. Compounds without any hit were thinned out: in the full panel of roughly 83,000, 20% have a hit.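 Assay: single dose, 48 h. Readout: percent growth (0 = no net growth; negative = cell death). Active: <10.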 The source made the active and inactive calls.
# Legend:
# Test in all cases: NCI-60 one-dose screen, 48 h (100 = growth as untreated, 0 = no growth, -100 = all killed)
# Conditions in all cases: 10 µM unless noted
# HCT-15 colon = system: HCT-15 colon
# HT29 colon = system: HT29 colon
# SNB-75 CNS = system: SNB-75 CNS
# SNB-19 CNS = system: SNB-19 CNS
# U251 CNS = system: U251 CNS
# PC-3 prostate = system: PC-3 prostate
# SK-MEL-5 melanoma = system: SK-MEL-5 melanoma
# UACC-62 melanoma = system: UACC-62 melanoma
# LOX IMVI melanoma = system: LOX IMVI melanoma
# SK-MEL-28 melanoma = system: SK-MEL-28 melanoma
# SK-MEL-2 melanoma = system: SK-MEL-2 melanoma
# EKVX NSCLC = system: EKVX NSCLC
# SN12C renal = system: SN12C renal
# UO-31 renal = system: UO-31 renal
# TK-10 renal = system: TK-10 renal
# ACHN renal = system: ACHN renal
# CAKI-1 renal = system: CAKI-1 renal
# A498 renal = system: A498 renal
# CCRF-CEM leukemia = system: CCRF-CEM leukemia
# MOLT-4 leukemia = system: MOLT-4 leukemia
SMILES,growth (HCT-15 colon),growth (HT29 colon),growth (SNB-75 CNS),growth (SNB-19 CNS),growth (U251 CNS),growth (PC-3 prostate),growth (SK-MEL-5 melanoma),growth (UACC-62 melanoma),growth (LOX IMVI melanoma),growth (SK-MEL-28 melanoma),growth (SK-MEL-2 melanoma),growth (EKVX NSCLC),growth (SN12C renal),growth (UO-31 renal),growth (TK-10 renal),growth (ACHN renal),growth (CAKI-1 renal),growth (A498 renal),growth (CCRF-CEM leukemia),growth (MOLT-4 leukemia)
Cn1cc(-c2cc3nc(-c4c[nH]c5ccccc45)cc(N)n3n2)c2ccccc21,-73% (active),-65.3% (active),91.6% (inactive),18.6% (inactive),-91.1% (active),-69.7% (active),8.15% (active),-88.5% (active),-77.8% (active),-97.8% (active),-65.5% (active),55.1% (inactive),-78.5% (active),-61.2% (active),8.91% (active),-73.9% (active),29.7% (inactive),130% (inactive),-38.1% (active),-19.4% (active)
COc1cc(CNC(=O)[C@]23CCC(C)(C)CC2C2=CCC4[C@@]5(C)CCC(OC(C)=O)C(C)(C)C5CC[C@@]4(C)[C@]2(C)CC3)ccc1OCc1cn(-c2ccc(Cl)cc2Cl)nn1 (stereo not given in full),111% (inactive),98% (inactive),118% (inactive),89.8% (inactive),104% (inactive),98.3% (inactive),103% (inactive),81.4% (inactive),98.3% (inactive),117% (inactive),99.8% (inactive),86.5% (inactive),94.1% (inactive),80.2% (inactive),134% (inactive),101% (inactive),77.9% (inactive),146% (inactive),98.2% (inactive),104% (inactive)
Cc1ccc(C(=O)C[n+]2cccc3c4ccccc4ccc32)cc1,56.8% (inactive),12.5% (inactive),43% (inactive),25.9% (inactive),17.8% (inactive),18.7% (inactive),-88.8% (active),32.2% (inactive),-24.2% (active),44.5% (inactive),36.5% (inactive),28.9% (inactive),14.7% (inactive),29.7% (inactive),41.3% (inactive),50.6% (inactive),53.2% (inactive),75.2% (inactive),28.1% (inactive),14.4% (inactive)
CN1CCN(C(=O)Oc2cc3c(c4ccccc24)[C@H](CCl)CN3C(=O)c2cc3cc(OCCCN4CCC4)ccc3[nH]2)[C@@H]2CSSC[C@H]21,2.11% (active),2.15% (active),-64.6% (active),-64.6% (active),-42.8% (active),-12.2% (active),-74.1% (active),-81.9% (active),-61.6% (active),-39.5% (active),-83.7% (active),-50.6% (active),-75.8% (active),-0.968% (active),11.7% (inactive),-22.8% (active),1.34% (active),-18.7% (active),-28% (active),-9.2% (active)
Cc1cc(C(NC(=O)CCCCCNc2cccc3c2C(=O)N(C2CCC(=O)CC2=O)C3=O)c2cccc(N(C)C)c2)c(O)c2ncccc12 (stereo not given),8.01% (active),28.6% (inactive),32.9% (inactive),10.1% (inactive),17.6% (inactive),7.35% (active),-70.1% (active),-6.03% (active),0.535% (active),10.7% (inactive),-1.61% (active),7.79% (active),10.2% (inactive),8.84% (active),42.4% (inactive),14.7% (inactive),19.4% (inactive),26.9% (inactive),-19.4% (active),-0.125% (active)
C#CCN(C)CCCOc1ccc(N(CC)C(=O)c2cc(C(C)C)c(O)cc2O)cc1Cl,-52.8% (active),7.04% (active),-1.15% (active),11.2% (inactive),1.31% (active),12.6% (inactive),-95.9% (active),-66% (active),-95.4% (active),5.69% (active),-57.9% (active),-7.81% (active),-52.1% (active),8.11% (active),11.1% (inactive),11.6% (inactive),9.89% (active),21.6% (inactive),7.35% (active),-33.6% (active)
O=C(CCl)Nc1ccc(C(=O)/C=C/c2cc3ccccc3nc2Cl)cc1,-85.4% (active) and 19.7% (inactive),2.8% (active) and 65% (inactive),51.2% (inactive) and 68% (inactive),-80% (active) and 46.6% (inactive),-83.8% (active) and 39.7% (inactive),11.1% (inactive) and 56.4% (inactive),-78.4% (active) and 62.4% (inactive),-33.3% (active) and 12.9% (inactive),-97.9% (active) and 3.63% (active),-69.5% (active) and 46.2% (inactive),-3.09% (active) and 60% (inactive),-5.66% (active) and 36.7% (inactive),-74.1% (active) and 39.4% (inactive),-98.1% (active) and 1.88% (active),49.1% (inactive) and 74.8% (inactive),-99.2% (active) and 9.77% (active),-43.5% (active) and 11.1% (inactive),116% (inactive) and 193% (inactive),-23.1% (active) and 5.66% (active),-46% (active) and 18.3% (inactive)
Clc1ccccc1Nc1nnc(-c2c[nH]c3ccccc23)o1,26.1% (inactive),2.07% (active),42% (inactive),41% (inactive),7.39% (active),32.7% (inactive),9.29% (active),15.2% (inactive),15.5% (inactive),59.4% (inactive),-2.89% (active),18.7% (inactive),26.6% (inactive),33.1% (inactive),69% (inactive),39.9% (inactive),32.7% (inactive),113% (inactive),9.07% (active),5.42% (active)
CC1CCc2c(sc3nc(SCC(=O)c4cccc(Br)c4)n(-c4ccccc4)c(=O)c23)C1 (stereo not given),41% (inactive),21.6% (inactive),54.9% (inactive),64.8% (inactive),-25.5% (active),56.6% (inactive),66% (inactive),89.8% (inactive),45.2% (inactive),73.5% (inactive),99.2% (inactive),66.2% (inactive),32.8% (inactive),16.6% (inactive),-21.6% (active),-60.6% (active),6.39% (active),114% (inactive),35.3% (inactive),28.6% (inactive)
COc1ccc(N=Nc2c(N)nn3c(-c4cc5cc(Br)ccc5oc4=O)ccnc23)cc1,29.9% (inactive),32.9% (inactive),-14.8% (active),2.33% (active),-12.3% (active),44.9% (inactive),-14.2% (active),30.7% (inactive),26.4% (inactive),28.8% (inactive),29.6% (inactive),34.8% (inactive),17.6% (inactive),8.11% (active),62% (inactive),-21.2% (active),12% (inactive),36.1% (inactive),96.2% (inactive),85.6% (inactive)
COc1cc(/C=C/C(=O)c2ccc(S(=O)(=O)NCCNc3nc(N(C)C)nc(N4CCOCC4)n3)cc2)cc(OC)c1OC,-100% (active),-100% (active),20% (inactive),29.1% (inactive),-100% (active),-76.5% (active),18.8% (inactive),-21.7% (active),-100% (active),-100% (active),81.4% (inactive),36.3% (inactive),-22% (active),12.8% (inactive),13.5% (inactive),-100% (active),39.4% (inactive),51.9% (inactive),-27.9% (active),-40.2% (active)
CN(C)c1ccc(/C=C/c2n(Cc3ccc4ccccc4c3)c3ccccc3[n+]2Cc2ccc3ccccc3c2)cc1,-84.4% (active),-31.6% (active),-84.3% (active),-92.5% (active),-67.5% (active),-50.9% (active),-92.2% (active),-93.3% (active),-95.7% (active),-76% (active),-70.8% (active),-95.8% (active),-80.5% (active),-91.9% (active),-81.1% (active),-97.6% (active),-95.9% (active),-82.1% (active),-48.5% (active),-38.1% (active)
CC(=O)Nc1cccc(-n2c(COc3ccc(I)cc3)nc3ccccc32)c1,69.6% (inactive) and 108% (inactive),105% (inactive) and 119% (inactive),57.8% (inactive) and 93.3% (inactive),93.5% (inactive) and 103% (inactive),81.8% (inactive) and 105% (inactive),63.3% (inactive) and 107% (inactive),74.1% (inactive) and 104% (inactive),61.4% (inactive) and 97.8% (inactive),85.3% (inactive) and 107% (inactive),107% (inactive) and 116% (inactive),82.8% (inactive) and 118% (inactive),86% (inactive) and 102% (inactive),95.7% (inactive) and 111% (inactive),-67.3% (active) and 90% (inactive),102% (inactive) and 104% (inactive),-78.2% (active) and 116% (inactive),56.7% (inactive) and 105% (inactive),114% (inactive) and 136% (inactive),90.4% (inactive) and 96.2% (inactive),83.6% (inactive) and 102% (inactive)
O=C(CSc1nnc(-c2ccc(-c3nc4ccc(Cl)cc4[nH]3)cc2)o1)Nc1ccc(Cl)cc1,8.62% (active),23.1% (inactive),2.16% (active),-8.15% (active),-74.1% (active),-24.1% (active),8.87% (active),-44.8% (active),-92.5% (active),-73.6% (active),14.7% (inactive),48.4% (inactive),-11.6% (active),30.9% (inactive),73.7% (inactive),-69.3% (active),-40.3% (active),127% (inactive),4.89% (active),5.53% (active)
